Source: PubChem
CD40 NFkB inh – CD40 pathway inhibition in BL2 cells; inhibition, % at 10 µM; 83,000 compounds, 0.94% hits; BL2 NF-kB luciferase reporter, CD40L-induced, 4 h;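 active = mean inhibition of at least 50% with a set share of replicates also reaching that level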
Large screens that a line does not name were inactive; [ ] = remark or other dose. This is one part of a sample in which hits are shown more often than they occur.

CC1OC(OC2C(O)CC(OC3C(O)CC(OC4CCC5(C)C(CCC6C5CCC5(C)C(C7=CC(=O)OC7)C(O)CC65O)C4)OC3C)OC2C)CC(O)C1O (centres undefined)	CD40 NFkB inh 58
CC(C)C1(NC(=O)C2CC3c4cccc5[nH]cc(c45)CC3N(C)C2)OC2(O)C3CCCN3C(=O)C(Cc3ccccc3)N2C1=O (centres undefined)	none
CC=Cc1ccc2n(c1=O)C[C@H]1[C@H](CO)[C@@H](C(=O)N(C)C)[C@@H]2N1C (mixture of isomers)	none
Cc1ccc(OC(=O)N(C)C[C@@H]2OCc3ccccc3-c3c(n(C)c4ccccc34)C(=O)N([C@@H](C)CO)C[C@H]2C)cc1	CD40 NFkB inh 55[25 µM]
O=C(Cc1cccnc1)N1CCCCN2[C@H](C1)[C@@H](c1ccc(C#CC3(O)CCCC3)cc1)[C@@H]2CO	none
CCN1C[C@]2(COC)CCC(OC)[C@@]34C5C[C@]6(O)[C@H](OC(=O)c7ccc(OC)cc7)C5[C@@](OC(C)=O)(C[C@H]6OC)[C@@H]([C@H](OC)C23)[C@@H]14 (some centres undefined)	none
O=C(O)[C@H]1[C@H](CO)[C@H]2Cn3c(ccc(-c4ccncc4)c3=O)[C@@H]1N2S(=O)(=O)c1ccccc1F	none
O=C(O)[C@H]1[C@H](CO)[C@H]2Cn3c(ccc(C4=CCCCC4)c3=O)[C@@H]1N2C(=O)Cc1ccccn1	none
COC(=O)[C@H]1[C@H](CO)[C@H]2Cn3c(ccc(-c4cncnc4)c3=O)[C@@H]1N2S(=O)(=O)c1ccccc1C	none
COc1ccc2[nH]cc(CCN)c2c1	none
C[C@@H]1CN([C@@H](C)CO)C(=O)c2c(c3ccccc3n2C)-c2ccccc2CO[C@H]1CN(C)C(=O)Oc1ccccc1	none
COc1cccc(-c2ccc([C@@H]3[C@H](CO)N4CCCCN(C(=O)Cc5ccncc5)C[C@@H]34)cc2)c1	none
CN1[C@@H]2c3cccc(=O)n3C[C@H]1[C@H](CO)[C@H]2C(=O)NCC1CC1	none
O=C(C1CC1)N1C[C@@H]2N[C@H](C1)[C@@H]2c1ccc(-c2ccncc2)cc1	CD40 NFkB inh 70
c1ccc(Cn2ccnc2)cc1	none
c1ccc(CC(c2ccccc2)N2CCCCC2)cc1 (centres undefined)	none
CC(C)=CCCN1CCC(NC(=O)[C@](O)(c2ccccc2)C2CCCC2)CC1	none
CS(=O)(=O)N1C[C@@H]2N[C@H](C1)C2c1ccccc1 (some centres undefined)	none
O=C(O)[C@@H]1[C@@H](CO)[C@@H]2Cn3c(ccc(-c4ccccc4)c3=O)[C@H]1N2C(=O)C1CCCCC1	none
O=C(Cc1ccncc1)N1CCCCN2[C@H](CO)[C@H](c3ccc(-c4ccncc4)cc3)[C@@H]2C1	none
COC(=O)[C@@H]1[C@@H](CO)[C@@H]2Cn3c(ccc(-c4ccccc4F)c3=O)[C@H]1N2Cc1cccnc1	none
COc1ccc(OC(=O)N(C)C[C@@H]2OCc3ccccc3-c3c(n(C)c4ccccc34)C(=O)N([C@@H](C)CO)C[C@@H]2C)cc1	none
O=C(Cc1ccccn1)N1CCCCN2[C@@H](CO)[C@@H](c3ccc(Br)cc3)[C@@H]2C1	none
CC(=O)C1CCC2C3CCC4CC(O)CCC4(C)C3CCC12C#N (centres undefined)	none
C[C@]12CCC3C(CC[C@H]4C[C@@H](O)CC[C@]34C)C1C[C@@H](O)[C@@H]2O (some centres undefined)	none
C=C(C)[C@@H]1CCC(C)=C[C@H]1c1c(OC)cc(C)cc1OC	none
C=CCN1[C@@H]2CN(C(C)=O)C[C@H]1C2c1ccccc1 (some centres undefined)	none
CN1[C@@H](CO)[C@@H]2c3ccccc3NC[C@@H]21	none
C[C@]12CC[C@H](O)C[C@H]1CC[C@@H]1[C@@H]2CC[C@]2(C)[C@@H](c3ccc(=O)oc3)CC[C@]12O	CD40 NFkB inh 58[25 µM]
COC(=O)C1=C(C(=O)OC)C2OC1c1cc3ccccc3cc12	CD40 NFkB inh 102.5
C=CCN1CCC23c4c5ccc(O)c4OC2C(=O)CCC3(O)C1C5 (centres undefined)	none
CN1CCC2(c3cccc(O)c3)Cc3nc4ccccc4cc3CC2C1 (centres undefined)	none
CC(=O)N1C[C@@H]2C(c3ccc(Br)cc3)[C@H](C1)N2CC1CC1 (some centres undefined)	none
O=C1CNC[C@@H]2[C@H](c3ccc(Br)cc3)[C@H](CO)N12	none
CCN(CC)C(=O)c1ccc(NC(=O)Nc2ccccc2F)cc1	CD40 NFkB inh 83.5
